Reference: PubChem BioAssay

test: small-molecule microarray binders of probe aWnt5a, primary screen, biochemical, biotinylated probe, 635/667 nm fluorescence (AID 1113); settings: higher = more signal;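 note: score merges 667 nm fluorescence intensity with signal-to-noise per printed feature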

Structure (SMILES)	composite z-score
CC(C)c1ccc(NN2C(C(O)c3ccc(N(C)C)cc3)C=CC3C(=O)N(c4ccccc4)C(=O)C32)cc1 (centres undefined)	0.0317
CC(C)NC(=O)[C@@H]1c2ccccc2C(=O)N(Cc2ccccc2)[C@H]1c1ccc(CO)cc1	0.115
CCOC(=O)C[C@H]1[C@H](OC(=O)c2ccccc2-c2ccccc2)[C@@H](NC(=O)Cc2ccc(OC)cc2)c2cc(OCCCO)ccc2N1C(=O)c1ccccc1	-0.0519
Cc1ccc(S[C@]2(C(=O)O)CC(=O)N(C3Cc4ccccc4C3)[C@@H]2c2ccc(CO)cc2I)cc1	-0.117
CC(C)(C)OC(=O)CC[C@@]1(C(=O)NCCN2CCOCC2)N=C(c2ccc(OCCCO)cc2)O[C@@H]1c1ccccc1	0.0095
CCCN1C(=O)[C@@]2(CCC(=O)OC(C)(C)C)N=C(c3ccc(OCCCO)cc3)O[C@H]2c2ccccc21	0.0044
COCCOC(=O)N1C(=O)[C@@]2(c3cc(C#CCC(C(=O)OC)C(=O)OC)ccc31)[C@H](c1ccc(O)cc1)N1[C@H](c3ccccc3)[C@H](c3ccccc3)OC(=O)[C@H]1[C@@H]2C(N)=O	0.0297
N#Cc1ccc(NN2C(C(O)c3ccc([N+](=O)[O-])cc3)C=CC3C(=O)N(c4ccccc4)C(=O)C32)cc1 (centres undefined)	0.119
COCC(=C=CC[C@H](O)c1ccc(OCCO)cc1)C[C@H](O)c1cc(Cl)cc(Cl)c1O	-0.0108
CCOC(=O)C1=CC[C@@H](c2ccccc2)N(S(=O)(=O)c2ccc(C)cc2)[C@H]1C(=O)OCC	0.177
CCCCCN1CC=CC23O[C@@H]4C=CCOC(=O)[C@@H]4[C@H]2C(=O)N(CCCO)[C@@H]3C1=O (some centres undefined)	-0.204
C[C@]1(C(=O)NCc2ccccc2)c2ccccc2C(=O)N(Cc2cc(F)cc(C(F)(F)F)c2)[C@H]1c1ccc(CO)cc1	-0.0685
COc1ccc(C(O)C2C=CC3C(=O)NC(=O)C3N2Nc2ccccn2)cc1OCc1ccccc1 (centres undefined)	-0.15
C=C(CCCC)C(=O)CC[C@H](OC(=O)c1cccnc1)c1cccc(OCCO)c1	-0.0107
O=C1OCCC/C=C\[C@H]2OC34C=CCN(Cn5nnc6ccccc65)C(=O)[C@H]3N(CCCCCO)C(=O)[C@@H]4C12 (some centres undefined)	-0.175
CC(C)CNC(=O)[C@@H]1c2ccccc2C(=O)N(Cc2cc(C(F)(F)F)cc(C(F)(F)F)c2)[C@H]1c1ccc(CO)cc1	0.0437
CC(C)(C)N1CC=CC23O[C@@H]4C=CCOC(=O)[C@@H]4[C@H]2C(=O)N(CCCCCO)[C@@H]3C1=O (some centres undefined)	-0.169
CCOC(=O)C[C@H]1[C@H](OC(=O)c2ccc(-c3ccccc3)cc2)[C@@H](NC(=O)Cc2ccc(OC)cc2)c2cc(OCCCO)ccc2N1C(=O)c1ccc2ccccc2n1	0.0068
COCCOC(=O)N1C(=O)[C@@]2(c3cc(C#CCNC(N)=O)ccc31)[C@H](c1ccc(O)cc1)N1[C@H](c3ccccc3)[C@H](c3ccccc3)OC(=O)[C@H]1[C@@H]2C(=O)Nc1nc2ccccc2s1	-0.0242
COc1ccc(C#Cc2ccc3c(c2)[C@]2(C(=O)N3)[C@H](C(=O)NC[C@H](O)c3ccccc3)[C@H]3C(=O)O[C@H](c4ccccc4)[C@H](c4ccccc4)N3[C@@H]2c2ccc(OCCO)cc2)cc1	0.0037
O=C1OCCC=C[C@H]2OC34C=CCN(Cc5ccccc5)C(=O)[C@H]3N(CCCO)C(=O)[C@@H]4C12 (some centres undefined)	-0.164
COC(=O)[C@@]1(Cc2ccccc2)N=C(c2ccc(OCCCO)cc2)O[C@H]1c1ccccc1N=[N+]=[N-]	-0.0405
COc1ccc(NN2C(C(O)c3ccc(OC)c(OCc4ccccc4)c3)C=CC3C(=O)N(C4CCCCC4)C(=O)C32)cc1 (centres undefined)	0.135
C=CCC(OC(C)=O)[C@@H]1[C@@H](N(Cc2cccc3ccccc23)C(=O)c2cccc3ccccc23)c2cc(OCCCO)ccc2N1C(=O)c1ccc2ccccc2n1 (some centres undefined)	-0.208
CC(C)CNC(=O)[C@@]1(c2ccc([N+](=O)[O-])cc2)CC(=O)N(CC23CC4CC(CC(C4)C2)C3)[C@@H]1c1ccc(CO)cc1I	-0.0587
Cc1ccc(S[C@]2(C(=O)NCC(C)C)CC(=O)N(Cc3ccccc3Cl)[C@@H]2c2ccc(CO)cc2)cc1	-0.228
[N-]=[N+]=NCc1ccccc1C[C@]1(C(=O)O)N=C(c2ccc(OCCCO)cc2)O[C@H]1c1ccccc1	-0.096
Cc1ccccc1C(O)C1C=CC2C(=O)N(C)C(=O)C2N1Nc1ccccc1 (centres undefined)	0.111
O=C1O[C@H](c2ccccc2)[C@H](c2ccccc2)N2[C@H]1[C@@H](C(=O)N1CCN(c3ncccn3)CC1)[C@]1(C(=O)Nc3ccccc31)[C@H]2c1ccc(OCCO)cc1	-0.0286
